Measurements published in PubChem BioAssay (Tox21).
Inconclusive results are not listed. Calls of active or inactive are those of the source. Unless noted, the call rests on the fitted dose curve; in most records, active means well fitted curve in the direction sought with a large enough effect in the repeat runs; inconclusive means weak or mixed curves; inactive means no such curve, though single readings can be large; an effect the other way counts as inactive or inconclusive.

Experiments:
[1] = qHTS assay to identify small molecule antagonists of the estrogen related receptor (ERR) signaling pathway - cell viability counter screen (AID 1224818); further: series mostly up to about 46 µM
Procedure, shortened: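 ERR cells, 2,000 per well, compound added after 6 h and incubated 17.5 h at 37 C. Viability read by CellTiter-Fluor fluorescence after a further 30 min at 37 C.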

[2] = qHTS assay to identify small molecule antagonists of the estrogen related receptor (ERR) signaling pathway (AID 1224819;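 further: luminescence from an ERR-driven luciferase reporter measured with One-Glo reagent; series mostly up to about 46 µM; nearly all actives have a fitted effect of over 50% in size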)
Procedure, shortened: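 ERR reporter cell line (NTP) plated at 2,000 cells/well, settled 6 h at 37C/5% CO2, then exposed to LOPAC compounds for 18 h at 37C. One-Glo luciferase luminescence read after 30 min at room temperature.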

[3] = qHTS assay to identify small molecule agonists of the estrogen related receptor (ERR) signaling pathway (AID 1224820)
Procedure, shortened: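 Quantitative HTS of the LOPAC library used NTP ERR reporter cells treated 18 h at 37 C. Signal is luminescence after One-Glo addition and a 30 min room-temperature incubation.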

[4] = system: estrogen-related receptor alpha (ERRalpha) with PGC-1alpha coactivator, human; experiment: qHTS assay to identify small molecule antagonists of the estrogen related receptor signaling pathway with the pleiotropic PPARgamma coactivator (PGC) (AID 1224821; calls by dose curve;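 further: series mostly up to about 46 µM; lower luminescence signal means antagonism of PGC/ERR signalling; nearly all actives have a fitted effect of over 50% in size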)
Procedure, shortened: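 Quantitative HTS for antagonism: PGC/ERR cells received compounds after 6 h attachment and were incubated 18 h at 37 C, with luminescence (One-Glo) as the endpoint.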

[5] = qHTS assay to identify small molecule antagonists of the estrogen related receptor signaling pathway with the pleiotropic PPARgamma coactivator (PGC) cell viability counter screen (AID 1224822; further: series mostly up to about 46 µM)
Procedure, shortened: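 PGC/ERR cells rested 6 h, then compound-treated 17.5 h at 37 C. CellTiter-Fluor added for 30 min at 37 C, viability measured by fluorescence intensity.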

[6] = qHTS assay to identify small molecule agonists of the estrogen related receptor signaling pathway with the pleiotropic PPARgamma coactivator (PGC) (AID 1224823)
Procedure, shortened: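 Cell-based luciferase assay in the NTP-supplied PGC/ERR line, 2,000 cells/well; 18 h compound exposure at 37 C, luminescence after One-Glo.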

[7] = qHTS assay for small molecule agonists of the p53 signaling pathway (AID 651631; calls by dose curve; further: nearly all actives have a fitted effect of over 15% in size)
Procedure, shortened: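 Stably transfected HCT-116 cells (beta-lactamase behind p53 response elements) get compounds after a 5 h settling period; 16 h later at 37 °C, FRET substrate is loaded and fluorescence read after 2 h.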

[8] = qHTS assay for small molecules that induce genotoxicity in human embryonic kidney cells expressing luciferase-tagged ATAD5 (AID 651632); further: nearly all actives have a fitted effect of over 15% in size
Procedure, shortened: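 HEK293T cells carrying luciferase-tagged ATAD5 were given compound or DMSO vehicle and incubated 16 hr at 37C, 5% CO2. Luciferase activity was read after 30 min at room temperature with Amplite; a rise signals genotoxic stress.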

[9] = qHTS assay for small molecule agonists of the p53 signaling pathway - cell viability (AID 651633; calls by dose curve;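 further: p53RE-bla HCT reporter cells with a stable beta-lactamase p53 reporter; series mostly up to about 83 µM; nearly all actives have a fitted effect of over 30% in size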)
Procedure, shortened: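 p53RE-bla cells were treated with compound for 16 hours at 37 C. Cytotoxicity was then measured as CellTiter-Glo luminescence after 30 min at room temperature.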

[10] = qHTS assay for small molecules that induce genotoxicity in human embryonic kidney cells expressing luciferase-tagged ATAD5 - cell viability (AID 651634; calls by dose curve; further: nearly all actives have a fitted effect of over 25% in size)
Procedure, shortened: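 HEK293T cells carrying luciferase-tagged ATAD5, 2,000 cells/well, exposed to compound for 15.5 hr at 37C. Viability read as live-cell protease activity by CellTiter-Fluor fluorescence after 30 min at 37C.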

[11] = qHTS assay for small molecule disruptors of the mitochondrial membrane potential - cell viability (AID 720634; calls by dose curve;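 further: human HepG2 liver cancer cells; series mostly up to about 83 µM; nearly all actives have a fitted effect of over 20% in size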)
Procedure, shortened: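 HepG2 cells, 2,000 per well, attached overnight, then treated 1 hr at 37 C, 5% CO2. Viability read as ATP by CellTiter-Glo luminescence after 30 min at room temperature. Read in the same wells as the m-MPI membrane-potential dye assay.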

[12] = qHTS assay to test for compound auto fluorescence at 590 nm (red) in HepG2 cells (AID 720674)
Procedure, shortened: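 HepG2 cells, 2,000 per well in MEM with 10% FBS, attached overnight at 37 C, then got 23 nL compound or DMSO. After 1 hr at 37 C, 5% CO2, red fluorescence was read at 540/590 nm against Rose Bengal sodium as reference.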

[13] = qHTS assay to test for compound auto fluorescence at 535 nm (green) in HepG2 cells (AID 720675)
[14] = qHTS assay to test for compound auto fluorescence at 460 nm (blue) in HEK293 cells (AID 720678)
Procedure, shortened: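 Measured: blue fluorescence (Ex 405/Em 460 nm) of compound-treated HEK293 cells, incubated overnight at 37C with 5% CO2 and scaled to triamterene equivalents.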

[15] = qHTS assay to test for compound auto fluorescence at 590 nm (red) in HEK293 cells (AID 720679)
Procedure, shortened: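 Using HEK293 cells at 2,000 per well, the screen added 23 nL of each compound after cell attachment and incubated overnight (37C, 5% CO2). The plate reader then captured red-label fluorescence, Ex/Em 540/590nm.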

[16] = qHTS assay to test for compound auto fluorescence at 535 nm (green) in HEK293 cells (AID 720680)
[17] = qHTS assay to test for compound auto fluorescence at 460 nm (blue) in HEK293 cell free culture (AID 720681)
Procedure, shortened: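 Compounds were added to cell-free DMEM with 10% FBS and fluorescence read directly. The blue channel used 405 nm excitation and 460 nm emission, with triamterene as the reference fluorophore.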

[18] = qHTS assay to test for compound auto fluorescence at 535 nm (green) in HEK293 cell free culture (AID 720682)
Procedure, shortened: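 Using fluorescein as calibrant, autofluorescence was quantified at 485/535 nm in cell-free DMEM containing 10% FBS after pintool addition of compound or vehicle.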

[19] = qHTS assay to test for compound auto fluorescence at 590 nm (red) in HEK293 cell free culture (AID 720683)
Procedure, shortened: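 Cell-free wells of DMEM with 10% FBS received compound, and intrinsic fluorescence was read at excitation/emission 540/590 nm. Values expressed as equivalence to Rose Bengal sodium.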

[20] = qHTS assay to test for compound auto fluorescence at 590 nm (red) in HepG2 cell free culture (AID 720684)
Procedure, shortened: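 Compounds are added to culture medium (MEM, 10% FBS) lacking cells, then fluorescence is read at excitation 540 nm, emission 590 nm, with Rose Bengal sodium as the equivalency standard.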

[21] = qHTS assay to test for compound auto fluorescence at 460 nm (blue) in HepG2 cell free culture (AID 720685)
Procedure, shortened: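 Compound (23 nL) or DMSO pinned into cell-free MEM with 10% FBS; blue fluorescence read at 405/460 nm excitation/emission, expressed as auto-fluorescence equivalency to triamterene.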

[22] = qHTS assay to test for compound auto fluorescence at 535 nm (green) in HepG2 cell free culture (AID 720686)
[23] = qHTS assay to test for compound auto fluorescence at 460 nm (blue) in HepG2 cells (AID 720687)
Procedure, shortened: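 HepG2 cells in MEM with 10% FBS, attached overnight at 37 C, were exposed to compound or DMSO for 1 hr at 37 C, 5% CO2. Blue fluorescence was read at 405/460 nm, with triamterene as reference fluorophore.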

[24] = qHTS assay to identify small molecule antagonists of the glucocorticoid receptor (GR) signaling pathway - cell viability counter screen (AID 720693); further: nearly all actives have a fitted effect of over 55% in size
[25] = qHTS assay for identifying genotoxic compounds that show differential cytotoxicity against isogenic chicken DT40 cell lines with known DNA damage response pathways - Rev3 mutant cell line (AID 743014); further: nearly all actives have a fitted effect of over 55% in size
[26] = qHTS assay for identifying genotoxic compounds that show differential cytotoxicity against isogenic chicken DT40 cell lines with known DNA damage response pathways - Rad54/Ku70 mutant cell line (AID 743015); further: nearly all actives have a fitted effect of over 60% in size
[27] = qHTS assay to identify small molecule antagonists of the androgen receptor (AR) signaling pathway using the MDA cell line - cell viability counter screen (AID 743041; further: nearly all actives have a fitted effect of over 45% in size)
Procedure, shortened: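 Same-well cytotoxicity was assessed by CellTiter-Fluor in MDA-kb2 AR-luc cells after 16 h of compound treatment under R1881 agonism.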

[28] = biological target: Estrogen receptor (Homo sapiens) (UniProt P03372); experiment: qHTS assay to identify small molecule antagonists of the estrogen receptor alpha (ER-alpha) signaling pathway (AID 743069; active means well fitted curve in the direction sought with a large enough effect in the signal ratio in the repeat runs, not every such curve was filed as active; the % refers to the signal ratio)
Sequence of Estrogen receptor (Homo sapiens) (P03372 whole entry, looked up): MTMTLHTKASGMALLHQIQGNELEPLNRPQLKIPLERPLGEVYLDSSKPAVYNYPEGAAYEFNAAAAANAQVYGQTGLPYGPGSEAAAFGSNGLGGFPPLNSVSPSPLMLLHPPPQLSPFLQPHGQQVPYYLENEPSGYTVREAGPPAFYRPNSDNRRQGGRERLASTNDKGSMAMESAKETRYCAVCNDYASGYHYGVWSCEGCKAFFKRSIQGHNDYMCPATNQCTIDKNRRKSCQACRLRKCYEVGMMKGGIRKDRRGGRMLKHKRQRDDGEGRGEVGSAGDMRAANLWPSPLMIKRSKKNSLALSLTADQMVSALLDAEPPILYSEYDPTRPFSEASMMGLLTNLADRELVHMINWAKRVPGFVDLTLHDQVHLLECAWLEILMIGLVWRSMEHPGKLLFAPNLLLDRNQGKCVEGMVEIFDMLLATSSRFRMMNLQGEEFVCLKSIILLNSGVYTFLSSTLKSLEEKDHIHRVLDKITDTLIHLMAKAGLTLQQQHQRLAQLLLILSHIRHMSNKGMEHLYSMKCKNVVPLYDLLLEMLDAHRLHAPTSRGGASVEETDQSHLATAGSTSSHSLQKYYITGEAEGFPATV
Procedure, shortened: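 Reporter cells (ER-alpha-bla, HEK293 background) are conditioned overnight in stripped-serum medium (2% charcoal-stripped FBS). Compound and 17beta-estradiol exposure runs 18 hr at 37C, 5% CO2.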

[29] = qHTS assay to identify small molecule antagonists of the estrogen receptor alpha (ER-alpha) signaling pathway - cell viability counter screen (AID 743074; calls by dose curve;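 further: HEK293 cells carrying ER-alpha-UAS-bla reporter stimulated with 17beta-estradiol; nearly all actives have a fitted effect of over 45% in size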)
[30] = biological target: Estrogen receptor (Homo sapiens) (UniProt P03372); experiment: qHTS assay to identify small molecule agonists of the estrogen receptor alpha (ER-alpha) signaling pathway (AID 743075; calls by dose curve;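 further: HEK293 GripTite cells with ER-alpha and UAS-driven beta-lactamase reporter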)
[31] = biological target: Estrogen receptor (Homo sapiens) (UniProt P03372); experiment: qHTS assay to identify small molecule agonists of the estrogen receptor alpha (ER-alpha) signaling pathway using the BG1 cell line (AID 743079); further: nearly all actives have a fitted effect of over 20% in size
[32] = qHTS assay to identify small molecule antagonists of the estrogen receptor alpha (ER-alpha) signaling pathway using the BG1 cell line (AID 743080; calls by dose curve;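 further: BG1 cells stimulated with 17beta-estradiol alongside compound; series mostly up to about 70 µM; nearly all actives have a fitted effect of over 25% in size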)
Procedure, shortened: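 Quantitative HTS on the Tox21 10K library: BG1 cells with endogenous ER-alpha and ERE-luciferase reporter, 17beta-estradiol stimulation, 21.5 h compound exposure, luminescence endpoint with parallel fluorescence cytotoxicity counter-read.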

[33] = qHTS assay to identify small molecule antagonists of the estrogen receptor alpha (ER-alpha) signaling pathway using the BG1 cell line - cell viability counter screen (AID 743081);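 further: compound given together with 17beta-estradiol as the ER stimulus; series mostly up to about 70 µM; nearly all actives have a fitted effect of over 45% in size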
[34] = qHTS assay to identify aromatase inhibitors - cell viability counter screen (AID 743084);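 further: cells stimulated with testosterone during compound exposure; nearly all actives have a fitted effect of over 55% in size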
[35] = biological target: Aryl hydrocarbon receptor (Homo sapiens) (UniProt P35869); experiment: qHTS assay to identify small molecule that activate the aryl hydrocarbon receptor (AhR) signaling pathway (AID 743085);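 further: HG2L7.5c1 human HepG2 liver cells with stably integrated DRE-driven firefly reporter; series mostly up to about 70 µM; nearly all actives have a fitted effect of over 15% in size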
Sequence of Aryl hydrocarbon receptor (Homo sapiens) (P35869 whole entry, looked up): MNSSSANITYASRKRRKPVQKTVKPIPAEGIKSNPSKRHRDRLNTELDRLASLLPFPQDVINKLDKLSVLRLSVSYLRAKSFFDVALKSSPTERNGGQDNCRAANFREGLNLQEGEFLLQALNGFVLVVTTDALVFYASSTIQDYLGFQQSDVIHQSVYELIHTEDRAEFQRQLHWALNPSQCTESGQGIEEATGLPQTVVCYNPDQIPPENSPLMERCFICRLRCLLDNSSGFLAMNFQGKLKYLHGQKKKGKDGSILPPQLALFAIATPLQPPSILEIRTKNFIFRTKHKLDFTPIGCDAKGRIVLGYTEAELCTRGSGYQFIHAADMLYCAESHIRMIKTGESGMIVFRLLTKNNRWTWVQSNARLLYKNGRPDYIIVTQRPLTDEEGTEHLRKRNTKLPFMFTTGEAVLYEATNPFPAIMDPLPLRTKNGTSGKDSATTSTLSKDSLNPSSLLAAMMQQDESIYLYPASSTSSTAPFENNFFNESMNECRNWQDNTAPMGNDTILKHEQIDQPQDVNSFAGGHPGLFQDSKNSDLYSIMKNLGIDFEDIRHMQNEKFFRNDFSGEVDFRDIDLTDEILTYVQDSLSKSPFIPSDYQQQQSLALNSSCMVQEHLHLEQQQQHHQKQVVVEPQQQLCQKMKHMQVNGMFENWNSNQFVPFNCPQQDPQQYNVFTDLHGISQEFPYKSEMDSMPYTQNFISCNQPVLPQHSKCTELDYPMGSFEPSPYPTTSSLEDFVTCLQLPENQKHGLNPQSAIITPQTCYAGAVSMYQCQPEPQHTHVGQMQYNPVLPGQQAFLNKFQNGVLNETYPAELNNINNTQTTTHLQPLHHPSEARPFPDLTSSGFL
Procedure, shortened: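 Measured in HG2L7.5c1 cells: CellTiter-Fluor signal (30 min incubation, 37C) for viability, then luciferase luminescence (30 min, room temperature). Compound contact time was 24 h at 37C, following a 5 h pre-incubation.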

[36] = qHTS assay to identify small molecule that activate the aryl hydrocarbon receptor (AhR) signaling pathway - cell viability counter screen (AID 743086);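 further: HepG2 liver cells carrying the AhR DRE luciferase reporter; series mostly up to about 70 µM; nearly all actives have a fitted effect of over 45% in size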
Procedure, shortened: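 HepG2-AhR-luc (HG2L7.5c1) cells, 4000/well, treated 24 h at 37 C with compound; viability measured as CellTiter-Fluor fluorescence after 30 min in the same wells as the luciferase read.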

[37] = biological target: Peroxisome proliferator-activated receptor gamma (Homo sapiens) (UniProt P37231); experiment: qHTS assay to identify small molecule agonists of the peroxisome proliferator-activated receptor gamma (PPARg) signaling pathway (AID 743094; active means well fitted activation curve with a large enough effect in the signal ratio in the repeat runs, not every such curve was filed as active; the % refers to the signal ratio)
Sequence of Peroxisome proliferator-activated receptor gamma (Homo sapiens) (P37231 whole entry, looked up): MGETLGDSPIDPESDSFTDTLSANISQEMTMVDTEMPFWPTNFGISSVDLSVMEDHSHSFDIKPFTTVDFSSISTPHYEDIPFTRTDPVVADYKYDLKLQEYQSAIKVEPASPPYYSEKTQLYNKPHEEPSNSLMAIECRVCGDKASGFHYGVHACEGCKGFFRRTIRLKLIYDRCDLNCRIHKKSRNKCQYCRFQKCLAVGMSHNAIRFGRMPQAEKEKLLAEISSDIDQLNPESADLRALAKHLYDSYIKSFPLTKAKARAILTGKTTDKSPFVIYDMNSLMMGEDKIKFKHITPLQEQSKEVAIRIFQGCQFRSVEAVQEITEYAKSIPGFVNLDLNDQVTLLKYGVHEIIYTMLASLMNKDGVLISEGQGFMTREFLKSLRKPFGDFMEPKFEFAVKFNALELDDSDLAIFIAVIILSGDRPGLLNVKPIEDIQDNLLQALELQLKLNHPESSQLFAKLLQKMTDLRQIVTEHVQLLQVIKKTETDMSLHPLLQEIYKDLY
Procedure, shortened: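 GeneBLAzer PPARg UAS-bla HEK293H cells were plated, rested 5 h, then exposed to compounds for 17 h at 37C. Beta-lactamase activity was read by LiveBLAzer B/G FRET substrate fluorescence after 1 h at room temperature.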

[38] = qHTS assay to identify small molecule phospholipidosis (PLD) inducers (AID 1259344; active means well fitted curve in the direction sought with a large enough effect; an effect the other way counts as inactive or inconclusive)
Procedure, shortened: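 Quantitative HTS in HepG2: compound plus LipidTOX Red dye for 24 h, paraformaldehyde fixation with Hoechst 33342, widefield high-content imaging; amiodarone as positive and DMSO as negative control.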

[39] = biological target: Nuclear receptor subfamily 1 group I member 2 (Rattus norvegicus) (UniProt Q9R1A7); experiment: Rat pregnane X receptor (rPXR) activation by small molecules, qHTS assay (AID 1346983); conditions: rPXR luciferase reporter cells, One-Glo luminescence, 24 h; max activation: hits give high values; further: nearly all actives have a fitted effect of over 20% in size
Sequence of Nuclear receptor subfamily 1 group I member 2 (Rattus norvegicus) (Q9R1A7 whole entry, looked up): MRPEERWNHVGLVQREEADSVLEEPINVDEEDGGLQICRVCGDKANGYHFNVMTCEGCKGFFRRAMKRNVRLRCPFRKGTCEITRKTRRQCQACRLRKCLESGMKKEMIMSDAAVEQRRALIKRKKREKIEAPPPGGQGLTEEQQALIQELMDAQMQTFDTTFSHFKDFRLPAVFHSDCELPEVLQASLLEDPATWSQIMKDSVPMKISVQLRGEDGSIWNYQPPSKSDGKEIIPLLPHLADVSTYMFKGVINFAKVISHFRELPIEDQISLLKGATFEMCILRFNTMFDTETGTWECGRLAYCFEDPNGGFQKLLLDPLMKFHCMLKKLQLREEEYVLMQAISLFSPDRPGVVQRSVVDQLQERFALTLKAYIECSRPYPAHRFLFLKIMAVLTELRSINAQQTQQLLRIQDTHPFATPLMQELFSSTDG
Procedure, shortened: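 Cell-based rPXR activation assay: rPXR cells, 2,000 per well, rested 5hr at 37 C, then exposed to compounds in DMSO for 24 hr at 37 C. Luciferase activity read by One-Glo luminescence after 30 min at room temperature.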

[40] = biological target: Nuclear receptor subfamily 1 group I member 2 (Homo sapiens) (UniProt O75469); experiment: CYP3A4 induction through human pregnane X receptor (PXR) by small molecules, qHTS assay (AID 1346984); further: nearly all actives have a fitted effect of over 40% in size
Procedure, shortened: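 DPX-2 HepG2 cells carrying a PXR response element and CYP3A4-promoter luciferase construct, treated with compounds 24 hr at 37C. Then P450-Glo CYP3A4 Luciferin-IPA substrate (3uM final) for 3 hr at 37C, One-Glo added, luminescence read.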

[41] = biological target: Nuclear receptor subfamily 1 group I member 2 (Homo sapiens) (UniProt O75469); experiment: Human pregnane X receptor (PXR) activation by small molecules, qHTS assay (AID 1346985); further: nearly all actives have a fitted effect of over 40% in size
Procedure, shortened: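 DPX-2 cells (HepG2 co-transfected with a PXR response element and a CYP3A4-promoter luciferase construct) were seeded at 2,000 per well, rested 5 hr at 37C, then exposed to DMSO-dissolved compounds for 24 hr. Activation was read as luciferase luminescence.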
On the % scale 0 is the no-effect control and ±100 the full control effect.

COc1ccc(CNC(=O)/C=C/c2ccc3[nH]cc(CCN(C)C)c3c2)cc1
inactive: Potency [1] | Potency [2] | Potency [3] | Potency [4] | Potency [5] | Potency [6]

NCCc1c[nH]c2ccccc12
inactive: Potency [1] | Potency [2] | Potency [3] | Potency [4] | Potency [5] | Potency [6]

CCCN1CCC[C@@H](c2cccc(O)c2)C1
inactive: Potency [1] | Potency [2] | Potency [3] | Potency [4] | Potency [5] | Potency [6]

C[C@]12N[C@H](Cc3ccccc31)c1ccccc12
inactive: Potency [7] | Potency [8] | Potency [9] | Potency [10] | Potency [11] | outcome [12] | Potency [13] | Potency [14] | outcome [15] | Potency [16] | Potency [17] | Potency [18] | outcome [19] | outcome [20] | Potency [21] | Potency [22] | Potency [23] | Potency [24] | Potency [25] | Potency [26] | Potency [27] | Potency [28] | Potency [29] | Potency [30] | Potency [31] | Potency [32] | Potency [33] | Potency [34] | Potency [35] | Potency [36] | Potency [37] | Potency [1] | Potency [2] | Potency [3] | Potency [4] | Potency [5] | Potency [6] | Potency [38] | max activation [39] -5.86% | Potency [40] | Potency [41]
